Screen size: about 69,000 compounds; about 8,600 (12%) showed an effect of 50% or more. For the sample, strong results were picked, then their nearest neighbours and some compounds at random.
Test system: Plasmodium berghei
Assay: Screen against P. berghei liver stage (PbLuc), transformed with Luciferase, at 10uM
Type: functional, HepG2
Conditions: tested at 10 uM

SMILES | INHIBITION
CC(NC(=O)NCCCN1CCCCCC1)c1nncn1C (configuration not stated) | 30.2%
O=C(NCCCc1ccco1)c1cnc(N2CCOCC2)nc1 | -18.8%
OC(COCc1ccccc1)CN1CC(n2cccn2)C1 (configuration not stated) | 39.6%
CCOc1ccc(C(=O)N2CCCC2Cn2cc(C)cn2)cn1 (configuration not stated) | 28.55%
CC(C)N(C)C(=O)COc1ccc(-c2noc(C3CCCO3)n2)cc1 (configuration not stated) | -59.4%
COC(=O)[C@H]1C[C@@H](O)CCN1S(=O)(=O)c1cc(C)c(Cl)cc1C | 60.2%
CC(C)(N)c1cn(C2CCN(C3CCSCC3)CC2)nn1 | -7.77%
NC(=O)CN(C(=O)Cc1cccc(C(F)(F)F)c1)C1CCCC1 | -23.1%
COc1cccc(S(=O)(=O)N2CCCCC2CCN2CCOCC2)c1 (configuration not stated) | 22.6%
Cn1ncc2c(N3CCS(=O)(=O)CC3)nc(-c3cccnc3)nc21 | 35%
COc1ccc(CC(=O)Nc2cccnc2N2CCCC2)cc1OC | 4.71%
CN1CCCC[C@@H]2[C@H]1[C@@H](c1ccccc1)CCN2C(=O)c1cnccn1 | 46.1%
CCN(CC)C(CNCc1cc(F)cc(F)c1)c1ccco1 (configuration not stated) | 34.1%
CCc1ncc(CN2CCC3(CCCN(CC4CCC4)C3)C2)cn1 (configuration not stated) | 57.5%
CCC(C(=O)NC1CCCC1)n1ccc2ncccc2c1=O (configuration not stated) | -13.2%
CCOc1ccc(C2CCCN2Cc2nnnn2C2CC2)cc1 (configuration not stated) | 48.2%
CNC(=O)CS(=O)(=O)Cc1ccc(OC)c(F)c1 | 52.2%
CCn1ccnc1CN1CCN(CC(=O)NC2CCOCC2)CC1 | 22.5%
Cc1ccc(-c2nc(CC(=O)NCC3CCCN(C(C)C)C3)cs2)o1 (configuration not stated) | 38.7%
CC(c1cccs1)N(C)Cc1cnc(-c2ccccn2)nc1 (configuration not stated) | 66.5%
CCc1ccc(CNC(=O)c2ccc(N3CCOC3=O)cc2)s1 | 78.2%
CC(C)N1CCC[C@H]1C(=O)NCC1CCN(c2cnn(C)c(=O)c2)CC1 | 15.1%

SMILES | INHIBITION
Cc1csc(NC(=O)C2(C)CN(C)CCO2)n1 (configuration not stated) | 12.235%
COc1ccc(OC)c(C(C(=O)O)N2CCSCC2)c1 (configuration not stated) | 17%
Cc1cc(-c2cncnc2)nc(C2CCCN2S(C)(=O)=O)n1 (configuration not stated) | 31.3%
CC(C)[C@H](NS(C)(=O)=O)C(=O)NCc1cc(-c2cccc(Cl)c2)nn1C | 45.6%
COC(=O)C(C)N(Cc1cc(=O)n(C)c(=O)n1C)C1CC1 (configuration not stated) | -37.1%
COCC(O)CN(C)C(=O)NCc1ccc(-c2ccn[nH]2)cc1 (configuration not stated) | 51.7%
CC(=O)N1CCCCC[C@@H]2[C@@H]1[C@H](c1cccc(F)c1)CN2C(=O)C1CC1 | 35.85%
CCC(=O)N1CCC(c2ncc3c(n2)CCNC3)CC1 | 37.6%
Cc1ccc(-n2cccn2)cc1S(=O)(=O)N1C[C@H]2CC[C@@H](C1)N(C)C2 | 48.1%
Cc1cc(C)c(CNc2cnn(CC(O)CN(C)C)c2)c(C)c1 (configuration not stated) | 29.8%
Cc1n[nH]cc1C(=O)N1CCCC1c1cc[nH]n1 (configuration not stated) | -26.2%
OCC1CCCN1c1cc(NCc2cccc3cccnc23)ncn1 (configuration not stated) | -21.8%
COCC(=O)N1CCC2(CC1)CN(c1ccsc1)C(=O)CO2 | 64.9%
COCC(O)CN(C)C(=O)NCc1ccc(S(C)(=O)=O)cc1 (configuration not stated) | 29.4%
CNC(=O)[C@H]1C[C@@H]2CN(S(=O)(=O)c3ccccc3)C[C@@H]2N1C | 30.1%
Cc1cnc2c(c1NCc1ccccn1)c(=O)n(C)c(=O)n2C | 8.31%
CC(C)Cn1nccc1NC(=O)CN1CCOC(Cn2cccn2)C1 (configuration not stated) | 23.4%
O=C1[C@H]2CN(c3cnccn3)C[C@H]2CN1CC1CC1 | 51.2%
Cc1ccc(NC(=O)NCCn2cnc(C)c(C)c2=O)cc1F | -16.4%
CCCN(C)CC1CCN(c2ccc(Br)c(C)n2)C1 (configuration not stated) | 74.8%
CC(=O)N1CCN(c2cc(C3CCNCC3)ccn2)CC1 | 7.19%
Cc1ccccc1-n1cc(CNc2ncnc3c2CCNCC3)cn1 | -20.7%

SMILES | INHIBITION
Cc1cccc2nc(CN3CCCC3Cn3cncn3)cn12 (configuration not stated) | 5.03%
CC(=O)N(Cc1ncc(C(C)C)o1)C1CCN(CCn2cncn2)C1 (configuration not stated) | -13.2335%
CCOc1ccc(C(=O)N2CCCS2(=O)=O)cc1OC | 11.2%
O=C(C[C@@H]1COC[C@H]2CN(C3CCCC3)C[C@@H]12)N1CCCCO1 | 57.1%
COc1ccccc1CN1CCC(c2nccc(C)n2)C1 (configuration not stated) | 38.3%
OCCOc1ccc(NCc2cccc3cn[nH]c23)cn1 | -1.45%
Cc1ccc(S(=O)(=O)N2CCOCC2C#N)c(F)c1 (configuration not stated) | -26.1%
CN1CC(c2ccccc2)CC12CCN(C(=O)c1c(Cl)cnn1C)CC2 (configuration not stated) | 55.1%
O=C(c1ccc[nH]1)N1CCn2cc(Cn3cncn3)nc2C1 | 10.8%
CCCNC(=O)c1cccc(CNCc2csc(C(C)(C)C)n2)c1 | 77.4%
Cc1cc(C(=O)N2CCN(c3ccncc3Cl)CC2)n(C)n1 | 10.3%
COCCN1CCC2(CCC1=O)CN(C1CCOCC1)CCN2C (configuration not stated) | 17.8%
COCCC(=O)N1CCC2(COCc3cnc(NCC4CC4)nc32)C1 (configuration not stated) | 61.5%
Cc1cc(NCc2ccccc2)nc2[nH]nc(N)c12 | -0.232%
CS(=O)(=O)N1C[C@@H]2COC[C@@H](CC(=O)N3CCCCO3)[C@@H]2C1 | 28.2%
CNC(=O)c1nc2c(s1)CCN(C(=O)c1cccc(OC)c1)CC2 | -78%
CN(C)C(=O)CN1CCCC(CCCc2ccccn2)(C(N)=O)C1 (configuration not stated) | -50.2%
Cn1ccc(N2CCCC(NC(=O)c3ccsc3)C2=O)n1 (configuration not stated) | 72.5%
CC(NC(=O)Cn1cccn1)c1ccc2c(c1)OCCCO2 (configuration not stated) | 62.1%
Cc1ccc(C)c(OCCN2CCC(N3CCNC3=O)CC2)c1 | 38.1%
Cc1ccc2c(c1)CN(C(=O)c1ccncc1)C(CN(C)C)CO2 (configuration not stated) | -23.8%
Cc1nn(C(C)C)c(C)c1CN1CCN(C2CCCCC2)C(=O)C1 | 5.1%

SMILES | INHIBITION
CCc1noc(C(C)N2CCN(CCN3CCCC3=O)CC2)n1 (configuration not stated) | -0.113%
CCOCc1ccccc1NC(=O)NC1CCN(C2CCCC2)C1 (configuration not stated) | 58.6%
CC(C)NC(=O)Nc1ccc(-c2nc3c([nH]2)CCNC3)cc1 | -100%
Clc1ccc(-n2cc(CNC3CCc4ncnn4C3)cn2)cc1 (configuration not stated) | 51.3%
O=C(c1cnc(C2CC2)s1)N1CCCC1Cn1cccn1 (configuration not stated) | 8.64%
CC1=Nc2c(c(=O)[nH]n2C2CCCC2)C(c2ccc(C(=O)O)cc2)S1 (configuration not stated) | 26.65%
CC(NC(=O)NCCCc1n[nH]c(N)c1C#N)c1cccs1 (configuration not stated) | 58.2%
O=C(O)c1cn(CC2CCCN(c3cnc4ccccc4n3)C2)nn1 (configuration not stated) | 6.24%
O=C1CCOC[C@]2(CN(Cc3ccccc3)C[C@H]2c2cccnc2)N1 | 20.6%
CCc1nc(CN2CCCN(c3ncnc4ccsc34)CC2)no1 | 91.1%
CNC(=O)[C@@H]1[C@H]2CN(Cc3ccoc3)CCN2C[C@H]1c1ccccc1 | 9.36%
Cc1ccc(S(=O)(=O)NC[C@H]2OC[C@@H](NCc3ccccc3)[C@@H]2O)cc1 | 20.7%
Cc1ccsc1CNC(=O)c1ccc2c(c1)CCC(=O)N2 | -20.8%
Cc1cnc(C(=O)N2CCOCC2c2ccccc2)cn1 (configuration not stated) | 43.6%
CCOc1ncccc1NC(=O)N1CCN(c2ccc(O)cc2)CC1 | -5.845%
CN(C)C(=O)CCS(=O)(=O)Cc1cc(Cl)c2c(c1)OCCO2 | 54.4%
OCc1ccc(Cl)c(NCc2cccnc2)c1 | 3.16%
Cc1cc(C(=O)NCc2c(C)nn(C)c2C)nc(N2CCOCC2)n1 | 12.9%
CCN1C[C@H]2C3(CCN(C(C)=O)CC3)CC[C@@]2(C(=O)N(C)C)C1 | 36.7%
CC(Cn1cccn1)NC(=O)C1=Cc2ccccc2OC1 (configuration not stated) | -40.7%
CN(Cc1ccccc1C(F)(F)F)C(C(N)=O)c1ccccc1 (configuration not stated) | 36.3%
Cc1n[nH]c(C)c1CNC(=O)CSCc1ccccc1Cl | -26.4%

SMILES | INHIBITION
Cc1ccc(N2CC[C@@H]3CN(Cc4cccc(C)n4)C[C@@H]3C2)nn1 | -2.41%
CC1=C(C(=O)N(C)Cc2n[nH]c3c2CCCCC3)C(C)NC(=O)N1 (configuration not stated) | 17.5%
Cc1ccc(C)n1C(C)C(=O)N1CCCN(Cc2cscn2)CC1 (configuration not stated) | 26.55%
CC(C)COc1cncc(NC(CO)c2ccco2)n1 (configuration not stated) | 45.6%
Cn1nc(C2CCCN(Cc3ccccc3)C2)c2nccnc21 (configuration not stated) | 64.9%
CN(Cc1noc(C(C)(C)C)n1)CC1CCN(CCO)CC1 | 37.5%
Cc1ccnc(N2CCC(C(N)=O)CC2)n1 | 63.4%
Cn1cnc(S(=O)(=O)N2CC3(CCN(Cc4ccncc4)C3)C2)c1 | 21.3%
Cc1ccc(N2CCCC(NCc3sccc3C)C2)nn1 (configuration not stated) | 36.1%
Cc1nc(N2CCOCC2)nc2c1COCC21CCN(CC2CC2)C1 (configuration not stated) | 36.9%
COC(=O)N1CCC2(CC1)N=C(CCC(C)C)NC2=O | 76.7%
CC(CNC(=O)c1cc(C2CC2)on1)N1CCc2ccccc21 (configuration not stated) | -51.5%
Cc1nc(C2CCN(Cc3ncc[nH]3)CC2)no1 | 20.8%
CC(C)c1noc(CCCC(=O)N2CCC(Cc3cccnc3)CC2)n1 | 27.1%
CC(=O)N1N=C(Cc2ccccc2)OC1C(=O)NCC(=O)OC(C)(C)C (configuration not stated) | 12.5%
Cn1ccnc1CN1CCC2(CC1)CCN(Cc1ccoc1)C2 | -37.4%
CCn1c(CC2CCN(S(=O)(=O)c3cccc(C)c3)CC2)nn(C)c1=O | 37.4%
CCn1nc(C)c2nnn(CC(=O)Nc3cccc(C)c3)c(=O)c21 | 42.4%
Cn1ncc(NC(=O)Cn2ccc(-c3cccc(F)c3)n2)n1 | 7.39%

From ChEMBL document CHEMBL4513216, “Probing the Open Global Health Chemical Diversity Library for Multistage-Active Starting Points for Next-Generation Antimalarials” (ACS Infect Dis, 2020)
